From PubChem BioAssay
Measured potencies and affinities stand elsewhere. Records with an inconclusive call do not appear. The source made the active and inactive calls. Unless noted, how the calls were made is not given here.

Columns and labels:
[1] = inhibitors of PAX8-driven TPO luciferase reporter, dose response, RMG-I cells, cherry-pick (AID 687027;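 active means every replicate test run called active, with the signal dropping as expected and potency within twice the top valid dose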)
[2] = cytotoxicity in PAX8-dependent RMG-1 cells, dose response, cell-based, cherry-pick (AID 687029;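 active means signal drop whose fitted half-maximal concentration is at most twice the top valid dose, in every test run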;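 further: cells exposed to compound for 96 hours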)
[3] = cytotoxicity in IOSE-T80 ovarian epithelial cells, dose response, selectivity assay for PAX8 inhibitor project, cell-based, cherry-pick (AID 687032;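 active means fitted half-maximal concentration for viability loss no higher than twice the top valid dose, in every repeat run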;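 further: cells exposed to compound for 96 h before reading; 0% = neutral control wells and -100% = 2 µM mitoxantrone kill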)
[4] = inhibitors of CMV-promoter luciferase reporter, dose response, counter-screen for Pax8 inhibitor project, cell-based, HEK293, luminescence, dry powder (AID 743020;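 active means signal-lowering compounds whose fitted half-maximal concentration is at or below twice the top tested dose in every run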;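 further: HEK293 cells stably expressing the CMV luciferase reporter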)
[5] = non-specific cell cytotoxicity, dose response, cytotoxicity control for PAX8 inhibitor project, plate reader, dry powder samples (AID 743021)
[6] = IOSE-T80 ovarian epithelial cell cytotoxicity, dose response, cytotoxicity control for PAX8 inhibitor project, plate reader, dry powder samples (AID 743045);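 further: 0% = neutral control median and -100% = positive control median; more negative values mean more cell killing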
[7] = A2780 ovarian cancer cell cytotoxicity, dose response, cytotoxicity control, plate reader, dry powder samples (AID 743046);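 further: 0% = neutral control wells and -100% = cytotoxic reference compound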
[8] = IGROV1 ovarian cancer cell cytotoxicity, dose response, PAX8 inhibitor project, plate reader, dry powder samples (AID 743043);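 further: more negative means fewer viable cells or more cytotoxicity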
[9] = NIH:OVCAR-3 ovarian cancer cell cytotoxicity, dose response, PAX8 inhibitor project, plate reader, dry powder samples (AID 743044); settings: max activity: at 35 µM, hits give low values unless noted
[10] = cytotoxicity in OVCAR8 ovarian cancer cells, dose response, PAX8 project, cell-based, plate reader, dry powder samples (AID 743197)

Measured: max activity

C[C@H]1CCCCO[C@H](CN(C)Cc2ccccc2)[C@@H](C)CN([C@@H](C)CO)C(=O)c2cc(NC(=O)Nc3ccc(C(F)(F)F)cc3)ccc2O1
not listed: [8] | [9] | [10]
inactive: all other assays above

Fc1cccc(CN2C[C@@H]3N[C@H](C2)C3c2ccc(-c3ccccc3)cc2)c1 (stereo not given in full)
inactive: [1] | [2] | [3] | [4] | [5] | [6]

O=C(Cc1ccccn1)N[C@@H]1CC[C@@H](CCn2cc(-c3ccccc3)nn2)O[C@H]1CO
inactive: [1] | [2] | [3] | [4] | [5] | [8] | [9] 6.29% | [6] | [7] | [10]

CN(C)C(=O)c1cccc(-c2ccccc2[C@@H]2[C@@H](C#N)N(C(=O)C3CC3)[C@H]2CO)c1
inactive: [1] | [2] | [3] | [4] | [5] | [8] | [9] 12.7% [at 0.26 µM, hits give low values] | [6] | [7] | [10]

C[C@@H]1CN([C@@H](C)CO)C(=O)c2cc(NS(=O)(=O)c3ccc(Cl)cc3)ccc2O[C@@H](C)CCCCO[C@H]1CN(C)C
inactive: [1] | [2] | [3] | [4] | [5] | [8] | [9] -14.3% | [6] | [7] | [10]

COc1ccc(-c2cn(CC[C@H]3CC[C@H](NC(=O)Cc4ccccn4)[C@@H](CO)O3)nn2)cc1
inactive: [1] | [2] | [3] | [4] | [5] | [8] | [9] -17.4% | [6] | [7] | [10]

C[C@H](O)C#Cc1ccc2c(c1)O[C@@H](CN(C)Cc1ccc(-c3ccccc3)cc1)[C@H](C)CN([C@@H](C)CO)S2(=O)=O
inactive: [1] | [2] | [3] | [4] | [5] | [8] | [9] -13.7% | [6] | [10]

CCOc1ccc(C(=O)Nc2ccc(Cc3ccncc3)cc2)cc1Br
inactive: [1] | [2] | [3] | [4] | [5]

C[C@@H]1CN([C@H](C)CO)C(=O)c2cccc(NC(=O)Nc3ccc(C(F)(F)F)cc3)c2O[C@H]1CN(C)CC1CC1
inactive: [1] | [2] | [3] | [4] | [5] | [8] | [9] -14% [at 0.26 µM, hits give low values] | [6] | [7] | [10]

C[C@@H]1CCCCO[C@H](CN(C)C)[C@H](C)CN([C@@H](C)CO)C(=O)c2cc(NS(=O)(=O)c3ccc(Cl)cc3)ccc2O1
inactive: [1] | [2] | [3] | [4] | [8] | [9] 34.9% [at 0.26 µM, hits give low values] | [6] | [7] | [10]

O=C(C[C@@H]1C=C[C@H](NC(=O)Nc2ccc(C(F)(F)F)cc2)[C@H](CO)O1)NCCN1CCCC1
inactive: [1] | [2] | [3] | [4] | [5] | [8] | [9] 7.59% [at 2.1 µM, hits give low values] | [6] | [7] | [10]

O=C(NC1CCCC1)N1CCCCN2[C@@H](CO)[C@@H](c3ccc(/C=C/c4ccccc4)cc3)[C@@H]2C1
inactive: [1] | [2] | [3] | [4] | [5] | [8] | [9] 28.4% [at 2.1 µM, hits give low values] | [6] | [10]

O=C(Cc1ccccn1)NCC[C@@H]1CC[C@H](NC(=O)Nc2ccc(C(F)(F)F)cc2)[C@@H](CO)O1
inactive: [1] | [2] | [3] | [4] | [5] | [8] | [9] -10.6% [at 16 µM, hits give low values] | [6] | [7] | [10]

COc1ccc(-c2cn(CC[C@@H]3CC[C@H](NC(=O)Cc4ccccn4)[C@H](CO)O3)nn2)cc1
inactive: [1] | [2] | [3] | [4] | [5] | [8] | [9] 27.6% [at 1 µM, hits give low values] | [6] | [10]

C[C@@H]1CN([C@@H](C)CO)C(=O)c2cccc(NS(=O)(=O)c3ccc(F)cc3)c2O[C@H]1CN(C)Cc1ccc(-c2ccccc2)cc1
inactive: [1] | [2] | [3] | [4] | [5] | [8] | [9] 17.5% | [6] | [7] | [10]

C[C@H]1CN([C@@H](C)CO)C(=O)c2cccc(NC(=O)Nc3ccc(C(F)(F)F)cc3)c2O[C@H]1CN(C)C(=O)NC1CCCCC1
inactive: [1] | [2] | [3] | [4] | [5] | [8] | [9] -14.7% [at 8 µM, hits give low values] | [6]

COc1ccc(-c2ccc3c(c2)[C@H]2[C@H](CCN2C(=O)Cc2cccnc2)[C@H](CO)N3C)cc1
inactive: [1] | [2] | [3] | [4] | [5] | [8] | [9] 35.5% [at 0.26 µM, hits give low values] | [6] | [7]

O=C(Nc1ccc(C(F)(F)F)cc1)Nc1ccc2c(c1)[C@@H]1C[C@@H](CC(=O)N3CCc4ccccc4C3)O[C@H](CO)[C@@H]1O2
inactive: [1] | [2] | [3] | [4] | [5] | [8] | [9] 19.1% [at 2.1 µM, hits give low values] | [6] | [7] | [10]

C[C@@H]1CN([C@H](C)CO)C(=O)c2cc(NC(=O)Cc3ccccc3)ccc2O[C@@H](C)CCCCO[C@H]1CN(C)Cc1ccc(Cl)c(Cl)c1
not listed: [9] | [10]
inactive: all other assays above

COc1ccc(-c2cn(CC[C@H]3CC[C@@H](NC(=O)Cc4ccccn4)[C@@H](CO)O3)nn2)cc1
inactive: [1] | [2] | [3] | [4] | [5] | [8] | [9] -22.3% [at 4.2 µM, hits give low values] | [6]

C[C@H](O)C#Cc1ccc([C@@H]2[C@@H](CO)N3CCCCN(S(=O)(=O)c4ccccc4)C[C@H]23)cc1
inactive: [1] | [2] | [3] | [4] | [5] | [8] | [9] 11.5% [at 0.26 µM, hits give low values] | [6] | [7] | [10]

C[C@@H]1CN([C@@H](C)CO)C(=O)c2cc(NC(=O)Nc3ccccc3)ccc2O[C@@H](C)CCCCO[C@H]1CN(C)Cc1ccc(Cl)c(Cl)c1
inactive: [1] | [2] | [3] | [4] | [5] | [8] | [9] -10.5% [at 8 µM, hits give low values] | [6] | [10]

COc1ccccc1NC(=O)N1CCCCN2[C@H](CO)[C@H](c3ccc(-c4ccc(C)cc4)cc3)[C@H]2C1
inactive: [1] | [2] | [3] | [4] | [5] | [8] | [9] 15.5% [at 1 µM, hits give low values] | [6] | [7] | [10]

COc1ccc2c3c([nH]c2c1)[C@@H](CO)N(C(=O)C1CC1)CC31CN(Cc2nccs2)C1
inactive: [1] | [2] | [3] | [4] | [5] | [8] | [9] 23.4% [at 4.2 µM, hits give low values] | [6] | [7] | [10]

O=C(Cc1ccccn1)N[C@H]1CC[C@H](CCn2cc(-c3ccccc3)nn2)O[C@@H]1CO
inactive: [1] | [2] | [3] | [4] | [5] | [8] | [9] -16.8% [at 16 µM, hits give low values] | [6] | [7] | [10]

O=C(c1cccs1)N1C[C@H](O)[C@@H](n2cc(C3CC3)nn2)C[C@@H]1c1ccccc1
inactive: [1] | [2] | [3] | [4] | [5]

O=C(C[C@H]1C[C@@H]2c3cc(NC(=O)C4CCOCC4)ccc3O[C@@H]2[C@@H](CO)O1)NCc1ccc(Oc2ccccc2)cc1
inactive: [1] | [2] | [3] | [4] | [8] | [9] -14.4% [at 4.2 µM, hits give low values] | [6] | [7] | [10]

O=C(C[C@H]1C[C@H]2c3cc(NS(=O)(=O)c4ccc(F)cc4)ccc3O[C@H]2[C@H](CO)O1)NCc1ccc(-c2ccccc2)cc1
inactive: [1] | [2] | [3] | [4] | [5] | [8] | [9] 10.6% [at 1 µM, hits give low values] | [6] | [7] | [10]

O=C(C[C@@H]1C[C@@H]2c3cc(NC(=O)Nc4ccccc4F)ccc3O[C@@H]2[C@H](CO)O1)NCc1ccc(Oc2ccccc2)cc1
inactive: [1] | [2] | [3] | [4] | [5] | [8] | [9] 14% [at 0.5 µM, hits give low values] | [6] | [7] | [10]
